By inhibition is commonly meant the relative decrease from the control value, in per cent.

Hit rate of the full screen: of about 290,000 compounds, about 3,100 (1.1%) were called active. This excerpt belongs to a sample that is enriched for actives. Unmarked numbers belong to inactive results. Cut-off read from the data, not from the text of the source: active = inhibition above about 16% (passing the limit was not always enough); inactive = the rest.

The target of the assay is Neuropeptides B/W receptor type 1 (Homo sapiens) (UniProt P48145). As to the kind of experiment: GPR7 receptor antagonists, primary screen, cell-based, fluorescence, single concentration (AID 1861).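 Note: cells stimulated with the agonist NPW; 0% = agonist with vehicle and 100% = vehicle without agonist.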 The following applies: GPR7-expressing cells, fluorescence antagonist assay; at 4.4 µM; active compounds read high.
Sequence of Neuropeptides B/W receptor type 1 (Homo sapiens) (P48145 whole entry, looked up): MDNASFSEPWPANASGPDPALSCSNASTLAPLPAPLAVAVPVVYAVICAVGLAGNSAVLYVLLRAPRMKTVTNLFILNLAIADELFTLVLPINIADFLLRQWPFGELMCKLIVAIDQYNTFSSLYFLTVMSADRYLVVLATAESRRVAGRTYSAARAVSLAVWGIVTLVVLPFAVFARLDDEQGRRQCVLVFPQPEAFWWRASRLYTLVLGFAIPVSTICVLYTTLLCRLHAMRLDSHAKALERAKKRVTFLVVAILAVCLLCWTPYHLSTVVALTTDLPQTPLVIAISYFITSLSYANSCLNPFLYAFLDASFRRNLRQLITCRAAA
Take `CC1(C)C(C=C(Cl)Cl)C1C(=O)NC(O)C(=O)c1ccccc1` (configuration not stated): the inhibition was -5.98%. Turning to `COc1cccc(CNCCc2c[nH]c3ccccc23)c1OCc1ccccc1F`, the inhibition is 39.6% (active). Turning to `O=C(CC1C(=O)NCCN1CC(c1ccccc1)c1ccccc1)NCC1CCOCC1` (configuration not stated), the inhibition was -12.4%.

As for `CC(NC(=O)c1cc(=O)[nH]c2ccccc12)c1ccc(F)cc1F` (configuration not stated), the inhibition is 0.31%. The figure for `Cc1nonc1C1CCCN1C(=O)c1cc(COc2cccc(C(F)(F)F)c2)on1` (configuration not stated) is -2.6%; for `COc1cccc(C2CC(c3ccccc3)=NN2S(=O)(=O)c2ccccc2)c1OC` (configuration not stated) it is 19.8% (active); for `O=C(/C=C/c1cccs1)c1cc(Cl)ccc1OC(=O)N1CCOCC1` it is -2.52%. As to `Cc1ccc(OCC(=O)NC(C)c2ccccc2)c([N+](=O)[O-])n1` (configuration not stated), the inhibition was -17%.

For the compound `CCN1CCN(CCNC(=O)c2ccc(/C=C3/Sc4ccccc4N(Cc4cccc(C)c4)C3=O)cc2)CC1`, the inhibition is 3.05%. For the compound `COC(=O)C(C)Oc1ccc2c(c1)O/C(=C\c1cccc(Br)c1)C2=O` (configuration not stated), the inhibition was -5.02%.

On to `COc1ccc([N+](=O)[O-])cc1N(CC(O)CN(CC(C)C)CC(C)C)S(=O)(=O)c1ccc(C)cc1` (configuration not stated), for which the inhibition is 21.7% (active). In the case of `Cc1cc(=O)oc2c(C)c(OCC(=O)NCCc3ccc(S(N)(=O)=O)cc3)ccc12`, the inhibition was 9.11%. `CCn1c(CC(=O)Nc2ccccc2)nnc1SCC(=O)N1CCOCC1`: the inhibition was -9.92%. For the compound `CN(C)CCCNC(=S)N1CCN(c2nc(-c3ccccc3)cs2)CC1`, the inhibition is 5.73%. Turning to `CCN(CC)CCCNC(=O)c1c(O)c2cc(F)cc3c2n(c1=O)C(C)CC3` (configuration not stated), the inhibition was 4.5%. On to `CCNc1c(NS(=O)(=O)c2ccc(C3CCCCC3)cc2)c(=O)oc2ccccc12`, for which the inhibition was 12.2%. The figure for `CCOc1ccc(S(=O)(=O)NCCCn2ccnc2)cc1NC(C)=O` is -14.2%; for `Cc1cc(S(=O)(=O)c2cc3ccc(O)c(C)c3oc2=O)ccc1F` it is -15%; for `O=C(N/N=C/c1ccccc1O)C1CCCC1` it is -6.49%. For `Cc1ccc(C(=O)NC(=S)Nc2ccccc2C)cc1`, the inhibition was -4.66%. Regarding `Cc1cc(C)cc(N(CC(=O)NC2CCCC2)C(=O)CCC(=O)Nc2nccs2)c1`, the inhibition was 4.8%. With `CC(=O)Nc1ccc(CN2CCC(Oc3ccc(C(=O)N4CCCC4)cc3)CC2)cc1`, the inhibition was -2.18%. With `COc1ccc(CC(=O)NC(C)CCc2ccccc2)cc1` (configuration not stated), the inhibition is -6.45%. For the compound `Cc1c(C(=O)O)nnn1-c1nonc1N`, the inhibition was -7.01%.

For the compound `O=C(c1ccccc1)N1CCN(C(=O)c2cc3nc(-c4ccccc4)cc(C(F)(F)F)n3n2)CC1`, the inhibition was -7.13%. `O=C(COC(=O)c1cccs1)Nc1ccccc1Cl`: the inhibition was -12.8%. With `O=C(Cc1nn[nH]n1)NCCC1=CCCCC1`, the inhibition was -14.2%. With `COc1cccc(C(C(=O)NC2CCCC2)N(C(=O)c2ccco2)c2cccc(C(C)=O)c2)c1OC` (configuration not stated), the inhibition was 2.78%. The figure for `CCCC(=O)Nc1nc2ccc(NC(=O)c3cccnc3)cc2s1` is 3.59%. As to `CS(=O)(=O)N(Cc1ccc(Cl)cc1)c1ccc(C(=O)NCCSCc2ccco2)cc1`, the inhibition was 30.2% (active). As for `COc1ccc(NS(=O)(=O)c2ccc(O)c(C(=O)OCC(=O)NC3CCCCC3)c2)cc1`, the inhibition is -13.8%.

In the case of `Cc1nc2ccc(S(=O)(=O)N(C)CC(=O)NC(C)c3ccccc3)cc2s1` (configuration not stated), the inhibition is 2.55%. As for `CC(=O)c1cccc(NC(=O)c2ccncc2)c1`, the inhibition was -7.93%. The figure for `O=C(NCCCN1CCN(c2ccc(F)cc2)CC1)Nc1ccc([N+](=O)[O-])cc1` is 25.5% (active); for `CS(=O)(=O)N1CCc2nc(-c3ccccc3)sc2C1` it is -4.29%; for `Fc1ccc2[nH]c3c(N4CCSCC4)ncnc3c2c1` it is -5.82%. Consider `O=C(CSc1nnnn1C1CCCC1)N1CCCCC1`, for which the inhibition is 0.56%.

Take `O=c1c([N+](=O)[O-])cc(C(F)(F)F)cn1Cc1cccc(Cl)c1`: the inhibition is 1%. Then `CC1CCCCN1CC(=O)NCc1ccc2c(c1)OCO2` (configuration not stated), with -3.99%. Take `Cc1ccc(C)c(S(=O)(=O)n2cnc3ccccc32)c1`: the inhibition is 8%. Regarding `COc1cc(OC)c(NC(=O)C2CCCN2C(=O)OCc2ccccc2)cc1Cl` (configuration not stated), the inhibition was 3.66%. Regarding `Oc1ccccc1-c1cc(-c2ccc(Cl)cc2)n[nH]1`, the inhibition is -4.03%. On to `Cc1cc(Cl)ccc1OCCCC(=O)NCc1ccccn1`, for which the inhibition was 5.1%. In the case of `CCn1c2ccc(F)cc2c2nnc(SCCN3CCOCC3)nc21`, the inhibition is 77.2% (active). As for `COC(=O)CN1C(=O)[C@H]2[C@@H](/C=C/c3ccccc3)N3C(=O)CN(CC4CC4)C(=O)[C@@]3(Cc3ccccc3)[C@H]2C1=O`, the inhibition is -2.59%.

Turning to `CN(C)CCCN(C(=O)c1ccc(S(=O)(=O)N2CCCc3ccccc32)cc1)c1nc2ccc(F)cc2s1`, the inhibition was 41.8% (active). In the case of `COc1cc(OC)cc(C(=O)N[C@H](C(=O)OCC(=O)NC(C)c2ccccc2)C(C)C)c1` (some centres not stated), the inhibition was 34.5% (active). Then `O=C(Nc1ccccc1)c1nnsc1S(=O)(=O)c1ccc(Cl)cc1`, with 42.6% (active); and `CC1(C)CC(N(Cc2ccccc2)C(=O)Cc2ccccc2)CCO1` (configuration not stated), with -11.1%. The figure for `CNC(=O)c1sc(Nc2ccc(OCc3ccccc3)cc2)nc1C` is 1.33%; for `Brc1c(CSc2nncc3ccccc23)nc2ccccn12` it is -2.42%; for `CCc1ccccc1NC(=O)c1ccc2snnc2c1` it is 4.67%.

`O=C(OCN1C(=O)c2ccccc2C1=O)/C(=C\c1ccco1)NC(=O)c1ccccc1`: the inhibition is 19% (active). Take `Cc1ccc(OCC(=O)NC(C)c2ccccc2)cc1C` (configuration not stated): the inhibition is 5.96%. Take `O=C(NC(=O)c1ccccc1)Nc1ccccc1O`: the inhibition was 40.9% (active). Turning to `COc1ccc(C(=O)N2CCc3cc(OC)c(OC)cc3C2c2cccc([N+](=O)[O-])c2)cc1` (configuration not stated), the inhibition was -1.43%. Then `COc1ccc([N+](=O)[O-])cc1N(CC(O)Cn1nnc2ccccc21)S(=O)(=O)c1ccc(C)cc1` (configuration not stated), with -11.4%; and `COc1ccccc1N1CCN(c2ncnc3sc(C)c(-c4ccccc4)c23)CC1`, with 27% (active).

On to `CCCOc1cccc(C(=O)Nc2ccccc2C(=O)N2CCN(C)CC2)c1`, for which the inhibition was -9.32%. For `Cn1cc(CNC(=O)c2ccc(OC3CCN(Cc4ccccn4)CC3)cc2)cn1`, the inhibition was -5.98%. With `CNS(=O)(=O)c1cccc(C(=O)NC2CCCc3ccccc32)c1` (configuration not stated), the inhibition was -8.59%.

For the compound `Cc1cc(C)nc(N/N=C/c2ccc([N+](=O)[O-])o2)n1`, the inhibition is -3.49%.

With `COc1ccc(S(=O)(=O)Nc2ccc(S(=O)(=O)N3CCCCC3)cc2)cc1OC`, the inhibition was -7.42%. As for `Cc1cc(C)cc(NC(=O)C2CCCN(S(=O)(=O)c3ccc4[nH]c(=O)ccc4c3)C2)c1` (configuration not stated), the inhibition was -6.12%. For `CC(=O)Nc1ccc(S(=O)(=O)N(C)CC(=O)NCCC2=CCCCC2)cc1`, the inhibition was 26.4% (active).

Consider `Cc1ccc(NC(=O)C/C(N)=N/O)cc1Cl`, for which the inhibition is -9.83%. Then `Nc1ccn(C2CC(O)C(CO)O2)c(=O)n1` (configuration not stated), with -7.05%; and `Cc1ccc(CN2CCN(Cc3cn(C)nc3-c3ccccc3)CC2CCO)o1` (configuration not stated), with -17.8%. Take `COCCN1C(=O)C(=O)/C(=C(/O)c2ccc(S(=O)(=O)N3CCCCC3)cc2)C1c1ccc(OC)c(OC)c1` (configuration not stated): the inhibition is -6.88%. The figure for `Cc1cc(C)c(C(=O)CSc2nc(C)cc(=O)[nH]2)c(C)c1` is 5.17%.

As for `O=C(NCCCN1CCOCC1)c1ccc2c(c1)N(Cc1cccc(F)c1)C(=O)c1ccccc1S2`, the inhibition is 24.4% (active). The figure for `COc1cc(OC)c(S(=O)(=O)Nc2ccccc2C(=O)O)cc1S(=O)(=O)Nc1ccccc1C(=O)O` is -13.8%; for `O=C(Cn1nc(CNc2ccc(Cl)cc2)[n+]2c1CCCCC2)c1ccc(Cl)cc1` it is -3.46%. With `O=C(CN(Cc1ccc(Br)cc1)S(=O)(=O)c1ccccc1)NCc1ccncc1`, the inhibition is 5.84%. Turning to `CC(Sc1nnc(COc2ccccc2)n1-c1ccccc1)C(=O)O` (configuration not stated), the inhibition is 11%. Consider `Cc1cccc(C(=O)NCCCN(C)CCCNC(=O)c2cccc(C)c2)c1`, for which the inhibition is -10.2%.

Take `Cc1ccc(NC(=O)NC(=O)c2ccccc2)cc1F`: the inhibition was -0.7%. Turning to `CS(=O)(=O)N(Cc1nc2sc3c(c2c(=O)[nH]1)CCCC3)C1CCCCC1`, the inhibition is 1.34%.

Regarding `COc1ccc(C(=O)CCC(=O)Nc2cccnc2)c(OC)c1`, the inhibition is 2.52%.

Consider `O=C(c1cc(COc2ccc(F)c(F)c2)on1)N1CCOCC1`, for which the inhibition was 1.79%.

Regarding `CSc1nc2ccc(NC(=O)c3c(F)cccc3F)cc2s1`, the inhibition is -5.74%.

With `CC(=O)NC(C)c1nc2ccccc2n1Cc1ccccc1F` (configuration not stated), the inhibition is -2.12%.

As for `CCC(=O)NC(Nc1nc2ccc(C)cc2s1)(C(=O)OC)C(F)(F)F` (configuration not stated), the inhibition is -6.22%. Take `COc1ccccc1Oc1ccc(S(=O)(=O)Nc2cccnc2)cc1`: the inhibition was 27.5% (active). Then `Cc1ccc(N(CC(=O)Nc2cccc(N(C)S(C)(=O)=O)c2)S(C)(=O)=O)cc1`, with -0.43%; and `O=C(CN1CCC(NC(=O)Nc2ccccc2)CC1)Nc1cccc([N+](=O)[O-])c1`, with -1.48%; and `COc1ccc(C2CC(=O)Nc3cc(C)c(C)cc32)c(OC)c1OC` (configuration not stated), with -2.76%. Take `CN(Cc1ccccc1)c1nc2c(c(=O)[nH]c(=O)n2C)n1CCSc1nc2ccccc2[nH]1`: the inhibition is -4.5%. On to `CCOc1ccc(C(=O)NC(=S)Nc2ccc(NC(=O)C(C)C)cc2)cc1[N+](=O)[O-]`, for which the inhibition is -1.37%. On to `CCCCCCCCCCOC(=O)Cn1c(COc2cccc(OC)c2)[n+](C)c2ccccc21`, for which the inhibition was 65% (active). `Cc1ccc(C(=O)NCC(=O)OCC(=O)NC2CCCCCCC2)cc1`: the inhibition is -6.33%. As for `COc1cc(C2NC(=O)NC(c3ccccc3)=C2C(C)=O)c(Br)cc1OCC(N)=O` (configuration not stated), the inhibition was -18.1%.
